Assay [1] in a line: growth inhibition of DIPG glioma cells, dose response, cell-based, SU-DIPG-XVII, MIPE5.0, CellTiter-Glo, qHTS (AID 1347060).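 On AC50: cells exposed to compound for 48 hours before viability readout.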 The following applies: SU-DIPG-XVII viability, CellTiter-Glo ATP luminescence. In general terms: ATP-based viability assays read luminescence as a measure of living cells.
Assay [2] in a line: growth inhibition of DIPG glioma cells, dose response, cell-based, SU-DIPG-XIII, MIPE4.0, CellTiter-Glo, qHTS (AID 1347061; cut-off not given, nearly all actives have AC50 up to about 37 µM;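 further: cells exposed to compound for 48 hours before readout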). As to conditions: SU-DIPG-XIII viability, CellTiter-Glo ATP luminescence.
The nature of assay [3]: growth inhibition of DIPG glioma cells, dose response, cell-based, SU-DIPG-IV, MIPE4.0, CellTiter-Glo, qHTS (AID 1347063; cut-off not given, nearly all actives have AC50 up to about 30 µM;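 further: compound exposure lasted 48 hours before the viability readout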). As to conditions: SU-DIPG-IV viability, CellTiter-Glo ATP luminescence.
The nature of assay [4]: growth inhibition of DIPG glioma cells, dose response, cell-based, SU-DIPG-XIII, MIPE5.0, CellTiter-Glo, qHTS (AID 1347064; cut-off not given, nearly all actives have AC50 up to about 23 µM;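 on AC50: cells exposed to compound for 48 hours before the viability read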). The following applies: SU-DIPG-XIII viability, CellTiter-Glo ATP luminescence.
The nature of assay [5]: viability loss in pontine glioma line – cell-based, SU-DIPG-XXV, MIPE5.0, CellTiter-Glo, qHTS, dose response (AID 1347065).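 Further: cells exposed to compound for 48 hours before ATP readout.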 As to conditions: CellTiter-Glo ATP luminescence.
Assay [6] is described as follows: JHH-DIPG-1 glioma cell viability, MIPE5.0 library, CellTiter-Glo luminescence, qHTS (AID 1347067).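 Further: cells exposed to compound for 48 hours before readout.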 As to conditions: JHH-DIPG-1 glioma viability, CellTiter-Glo ATP luminescence.
Assay [7] in a line: SU-DIPG-XXV glioma cell viability, MIPE5.0 library, qHTS (AID 1347068; cut-off not given, nearly all actives have IC50 up to about 30 µM;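 on IC50: cells exposed to compound for 48 hours before viability readout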). (In general: Quantitative high-throughput screening tests each substance at several concentrations.)
Assay [8] can be described thus: sensitizers of A549 cells to miR-34 induction, primary screen, imaging, A549 dox-inducible miR-34, nuclei and caspase counts (AID 1347080;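 active means compounds whose cell count with miR-34 switched on is under 0.7 times the count with it off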). The following applies: A549 miR-34 inducible, Hoechst nuclei count, 48 h.
The nature of assay [9]: survival rescue of mitochondrial mutant cells in low glucose, primary screen, MELAS cybrids, Rieske KO mouse fibroblasts, CellTiter-Glo (AID 1508586;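 active means mean z-score across replicates of 1.96 or higher in either the MELAS or the Rieske mutant cell line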;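 further: z relative to plate mean and SD of compound and empty wells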).
Assay [10] is described as follows: SU-DIPG-VI glioma cell viability, MIPE4.0 library, CellTiter-Glo luminescence, qHTS (AID 1347066; cut-off not given, nearly all actives have AC50 up to about 30 µM;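 further: cells exposed to compound for 48 hours before readout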). As to conditions: CellTiter-Glo ATP luminescence.
Assay [11] can be described thus: growth inhibition of DIPG glioma cells, dose response, cell-based, JHH-DIPG-1, MIPE4.0, CellTiter-Glo, qHTS (AID 1347062; cut-off not given, nearly all actives have AC50 up to about 27 µM;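 on AC50: cells exposed to compound for two days before readout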). As to conditions: JHH-DIPG-1 viability, CellTiter-Glo ATP luminescence.
Assay [12] in a line: modifiers of HSF1 nuclear foci, imaging, Selleck Cancer Library (AID 1347162; in the data active means plate-normalised HSF1 focus index below about 0.46). The following applies: human cells, at 10 µM; SSMD: measured here: HSF1 foci SSMD mean; cell count: measured here: cell number; plate-normalised HSF1 focus index: stronger effect = lower value.
Assay [13] can be described thus: ovarian cancer cell viability with rucaparib, profiling panel, oncology-focused library, rucaparib conditional (AID 1508598;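 active means normalized viability below 100% at a tested concentration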). The following applies: patient-derived ovarian cancer cells, CellTiter-Glo viability, 144 h, stronger effect = lower value.
The mark [14] stands for this setting: stronger effect = lower value, cell number ratio, induced over uninduced.
Setting [15] is: measured here: relative caspase fold change +Dox/-Dox.
The mark [16] stands for this setting: measured here: total cells with miR-34 induction, stronger effect = lower value.
[17] abbreviates: measured here: total cells without miR-34 induction.
[18] abbreviates: MELAS cybrid survival, CellTiter-Glo 48 h, stronger effect = higher value.
The mark [19] stands for this setting: Rieske KO mouse fibroblast survival, CellTiter-Glo 72 h.

Where “and” joins values, the source holds several entries; their conditions need not be identical. Equal values may be shown once. Results filed as inconclusive are left out. Calls of active or inactive are those of the source. Unless noted, cut-off not given; nearly all actives show AC50 up to about 26 µM.

As usually defined, the AC50 is the concentration giving half of the maximal activity seen. By IC50 is commonly meant the point on the concentration scale where inhibition reaches its midpoint. As to `Cc1cccc(-c2[nH]c(C(C)(C)C)nc2-c2ccc3c(c2)OCO3)n1`, the AC50 in assay [1] was 3.72 µM (active); in assay [2], 526 nM (active); in assay [3] it was 6.62 µM (active); in assay [4], 2.63 µM (active); in [5], 2.95 µM (active); in assay [6] it was 1.18 µM (active). For the same molecule, in [7], the IC50 was 3.72 µM (active). Moreover, the values for the fold change in [8] (setting [14]) and in assay [8] (setting [15]) were 0.974 (inactive) and 0.464, respectively. The values for the cell count in [8] (setting [16]) and in [8] (setting [17]) were 3490 and 3590, respectively. Besides, the z-score is -0.251 (inactive) in [9] (setting [18]) and -1.59 in assay [9] (setting [19]).

Take `CC[C@H](NC(=O)[C@H](C)NC)C(=O)N1C[C@@H](O)C[C@H]1Cc1c(-c2[nH]c3cc(F)ccc3c2C[C@@H]2C[C@H](O)CN2C(=O)[C@H](CC)NC(=O)[C@H](C)NC)[nH]c2cc(F)ccc12`: the outcome in [1], in assay [2], in [4], in assay [5], in assay [10] and in assay [6] was inactive. Moreover, the molecule was classed as inactive in assay [7]. In [3], the AC50 is 0.0662 µM (active).

Turning to `CCNC(=O)[C@H]1O[C@@H](n2cnc3c(N)nc(NCCc4ccc(CCC(=O)O)cc4)nc32)[C@H](O)[C@@H]1O`, the call in assay [1], in [2], in assay [11], in assay [5], in [10] and in assay [6] was inactive. Also, in assay [7], the result was inactive.

As for `CCN(C(=O)c1c(O)c2c(Cl)cccc2n(C)c1=O)c1ccccc1`, the concentration at half-maximal activity (AC50) in assay [1] was 8.33 µM (active); in assay [11] it was 14.8 µM (active). The call in assay [2], in [4] and in [10] was inactive. Further, the figures for the fold change in [8] (setting [14]) and in assay [8] (setting [15]) were 0.884 (inactive) and 0.907, respectively. For the same molecule, the cell count in [8] (setting [16]) stood at 8690; in [8] (setting [17]), 9820. For the same molecule, the z-score in assay [9] (setting [18]) is -0.321 (inactive); in assay [9] (setting [19]) it was 0.483.

Regarding `c1cc(-c2sc(-c3ccncc3)c(-c3ccncc3)c2-c2ccncc2)ccn1`, the call in [1], in [2], in assay [11], in assay [5], in assay [10] and in [6] was inactive. In addition, the outcome in assay [7] was inactive.

For `CN(C)c1ccc(C2Nc3ccc4ccccc4c3C3=C2C(=O)CC(C)(C)C3)cc1Br` (stereo unspecified), the call in assay [1], in [2], in [11], in assay [10] and in assay [6] was inactive.

For the molecule `CC1CCC(C(=O)N(c2cc(C#CC(C)(C)C)sc2C(=O)O)C2CCC(O)CC2)CC1` (stereo unspecified), the AC50 in assay [1] was 26.3 µM (active); in [6], 23.5 µM (active). For the same molecule, the molecule was called inactive in assay [2] and in assay [11]. The fold change was 0.937 (inactive) in assay [8] (setting [14]) and 0.832 in assay [8] (setting [15]). In addition, the cell count was 7690 in assay [8] (setting [16]) and 8210 in assay [8] (setting [17]). For the same molecule, the z-score is 0.177 (inactive) in assay [9] (setting [18]) and -0.0881 in assay [9] (setting [19]).

One may read the viability as a read-out of living cells in per cent, often relative to untreated cells. In the case of `Cc1cccc(-c2[nH]c(C(C)(C)C)nc2-c2ccc3nccnc3c2)n1`, the outcome in [1] and in assay [7] was inactive. For the same molecule, the AC50 in assay [2] is 2350 nM (active); in assay [3], 20.9 µM (active); in assay [4], 9.34 µM (active); in assay [5] it was 10.5 µM (active); in assay [10], 4.69 µM (active); in [6] it was 5.9 µM (active). Moreover, the fold change in assay [8] (setting [14]) is 1.02 (inactive) and 0.895 (inactive); in assay [8] (setting [15]), 0.491 and 0.704. The cell count in assay [8] (setting [16]) is 4120 and 3500; in [8] (setting [17]), 4050 and 3910; in assay [12], 7730. This molecule also came in with an SSMD in assay [12] of 1.52. The plate-normalised HSF1 focus index in [12] was 1.09 (inactive). In addition, the z-score in assay [9] (setting [18]) is -0.318 (inactive); in assay [9] (setting [19]), -0.927. In addition, the viability in [13] (at 0.000305 µM, OCI-C5x cells, with rucaparib 10 µM, 100% = cells with rucaparib alone) was 121% (inactive); in assay [13] (at 0.000305 µM, OCI-C5x cells, without rucaparib) it was 111% (inactive); in [13] (at 0.000305 µM, OCI-P5x cells, with rucaparib 20 µM, 100% = cells with rucaparib alone) it was 101% (inactive); in [13] (at 0.000305 µM, OCI-P5x cells, without rucaparib) it was 95.1% (active); in [13] (at 0.00122 µM, OCI-C5x cells, with rucaparib 10 µM, 100% = cells with rucaparib alone), 106% (inactive); in assay [13] (at 0.00122 µM, OCI-C5x cells, without rucaparib) it was 112% (inactive). Also, the viability in [13] (at 0.00122 µM, OCI-P5x cells, with rucaparib 20 µM, 100% = cells with rucaparib alone) was 100% (active); in assay [13] (at 0.00122 µM, OCI-P5x cells, without rucaparib) it was 98.3% (active); in [13] (at 0.00488 µM, OCI-C5x cells, with rucaparib 10 µM, 100% = cells with rucaparib alone), 120% (inactive); in assay [13] (at 0.00488 µM, OCI-C5x cells, without rucaparib), 113% (inactive); in assay [13] (at 0.00488 µM, OCI-P5x cells, with rucaparib 20 µM, 100% = cells with rucaparib alone), 99.5% (active); in assay [13] (at 0.00488 µM, OCI-P5x cells, without rucaparib) it was 98.9% (active). Also, the viability in assay [13] (at 0.0195 µM, OCI-C5x cells, with rucaparib 10 µM, 100% = cells with rucaparib alone) was 119% (inactive).

These data come from PubChem BioAssay.
